PubChem BioAssay AID1259343 (VanderVen Lab, College of Veterinary Medicine, Cornell …, 2017)
Out of some 6,200 compounds screened, about 2,900 (47%) were called active. So high a share suggests a set chosen from earlier hits. The list shows a part of the results. Unmarked numbers belong to inactive results. Cut-off read from the data, not from the text of the source: active = inhibition above about 50%; inactive = the rest.

Experiment: Mycobacterium tuberculosis growth inhibition, primary screen (AID 1259343)
Conditions: inhibition: at 10 µM, active compounds read high; outcome: 10 uM

| Compound | inhibition |
| --- | --- |
| CCc1nnc(CNc2ccc3c(c2)OC(F)(F)O3)o1 | 32.3% |
| Cc1ccc(-n2nnc(C(=O)OCc3ccccc3C)c2C)cc1 | 93.8% (active) |
| O=C(O)c1cnc(Nc2ccc(F)c(F)c2)c(Cl)c1 | 30.5% |
| Cc1cc(=O)[nH]c(-n2nc(C)cc2NC(=O)C2CCCC2)n1 | 98.1% (active) |
| N#CCOc1ccc(NC(=O)CCOc2ccc(F)cc2Cl)cc1 | 81.4% (active) |
| COc1ccc(NC(=O)CSc2nnc3ccccn23)c(OC)c1 | 81.5% (active) |
| O=C1C=C(O)c2ccccc2C1=O | 53.8% (active) |
| Cc1ccc2nc(-c3ccncc3)cc(-c3ccccc3)c2c1 | 53.7% (active) |
| CN=c1scc(-c2ccccc2F)n1N=Cc1ccc(SC)cc1 | -1.82% |
| Cc1cc(N2CCCC2)ccc1NC(=O)CCl | 1.87% |
| Cc1ccc(Cl)cc1N1CCN(Cc2nc(C3CC3)no2)CC1 | -5.02% |
| CCCCc1ccc(NC(=O)/C=C/c2cnn(C)c2C)cc1 | 93.3% (active) |
| O=S(=O)(Cc1ccccc1)c1nnnn1-c1ccccc1 | 101% (active) |
| OC(c1ccc(Cl)c(Cl)c1)c1ncc(-c2cccc(F)c2)[nH]1 (configuration not stated) | 23.7% |
| Cc1cc(C)nc(Oc2ccc(Br)cc2Br)n1 | 75.3% (active) |
| COc1ccccc1C=CC(=O)c1ccc(Cl)cc1 | 46.9% |
| O=C(Nc1nc2c(Br)cccc2s1)Nc1c(F)cccc1F | 28.4% |
| Cc1ccc(C(=O)N2CCCC(CCc3ccc(F)c(F)c3)C2)cc1O (configuration not stated) | 7.31% |
| CCOc1ccc(NC(=O)C(C)Sc2nc(N)cc(N)n2)cc1 (configuration not stated) | 86% (active) |
| CN(C)C(=O)c1ccc(-c2cnc3c(c2)CCN3CCCc2ccccc2)cc1 | 33.1% |
| CC1CC1c1ccc(/C=C2/SC(N)=NC2=O)o1 (configuration not stated) | 5.99% |
| O=C(NNC(=O)c1ccc(COc2ccccc2)o1)c1ccco1 | 59.7% (active) |
| Cc1noc(C)c1CCC(=O)Nc1ccc2oc3ccccc3c2c1 | 25.6% |

| Compound | inhibition |
| --- | --- |
| CCc1c(C)nc(-n2nc(C)cc2NC(=O)c2ccccc2)[nH]c1=O | -16.5% |
| c1ccc(-c2nnc(NC3CCCCC3)s2)cc1 | 28.9% |
| NC(N)=NCCCCN=C(N)N | 0.43% |
| CN(C)c1cccc(Nc2nccc3c2cc(-c2ccccc2)n3C)c1 | 74.6% (active) |
| Cc1nc(CSCC(=O)Nc2ccc(C)c(Cl)c2)no1 | 39.4% |
| Cc1ccc(OCc2cc(C(=O)NCc3nc4ccccc4s3)no2)cc1C | 92.1% (active) |
| O=c1c2ccccc2nc(SCc2ccc([N+](=O)[O-])cc2)n1CC1CCCO1 (configuration not stated) | 26.6% |
| Cc1ccc(C(O)c2ncc(-c3ccc(Cl)cc3)[nH]2)cc1 (configuration not stated) | 36.3% |
| O=C(NC1CCCC1)c1occc1COc1ccccc1 | 60.1% (active) |
| O=C(Cc1cc(-c2ccc3c(c2)OCO3)on1)NCCC1=CCCCC1 | 41% |
| COC(=O)C(=O)N1CCC(c2nc(-c3ccc(Cl)cc3)no2)CC1 | 20.8% |
| CCN1CCc2c(sc(NC(C)=O)c2-c2nc3ccccc3s2)C1 | 79.4% (active) |
| O=C1NC(=NN=Cc2cccnc2)SC1Cc1ccc(SC(F)F)cc1 (configuration not stated) | 35.2% |
| COc1ccc(-c2c(O)c3c(OC)c4c(cc3oc2=O)OC(C)(C)C=C4)cc1 | 63.3% (active) |
| O=C(CCCc1ccc(Cl)cc1)N1CCCC(CO)(Cc2ccc(F)cc2F)C1 (configuration not stated) | 18.9% |
| FC(F)(F)CN1CCC(NCc2ccc(-c3ccccc3Cl)s2)C1 (configuration not stated) | 26.6% |
| CCCCCCn1c(N2CCN(c3ccccc3)CC2)nc2c1c(=O)n(C)c(=O)n2C | 81.9% (active) |
| COc1ccc(Br)cc1C=Cc1ccc2cccc(O)c2n1 | 17.6% |
| Cc1cc(C(=O)O)n2nc(-c3ccc(Cl)cc3)cc2n1 | 76.7% (active) |
| S=C(NN=Cc1cccs1)NC1CCCCC1 | 87.5% (active) |
| COc1ccc(CSc2nnc(SCC(=O)N3CCCCCC3)s2)cc1 | 26.9% |
| O=C(Nc1ccccc1)c1cc(C2CCCN(C(=O)C/C=C/c3ccccc3)C2)on1 (configuration not stated) | 43% |
| O=C(NNc1ccc(Cl)c(Cl)c1)c1ccc(NC(=O)C2CC2)cc1 | 96.5% (active) |

| Compound | inhibition |
| --- | --- |
| N#Cc1ccc(CON=Cc2ccc(OC(F)F)cc2)cc1 | -4.56% |
| Cc1cccc(CNC(=O)c2ccc(-c3ccc(Oc4ccccc4)cc3)s2)c1 | 82.4% (active) |
| O=C1NC(=S)NC(=O)C1=Cc1ccc(OCc2ccc(Cl)cc2)cc1 | 97.1% (active) |
| Cc1ccc(CN(C)c2ccc(C(=O)O)cc2)cc1 | 51.7% (active) |
| O=C(O)c1cc(-c2ccc(F)cc2)nc2cc(-c3ccccc3)nn12 | 67.1% (active) |
| COCC(=O)N1CCC(C(=O)Nc2ccc(Oc3ccccc3F)cc2)CC1 | inactive |
| Cc1ccc(-c2nc(COc3ccc(C)cn3)co2)cc1 | 58.5% (active) |
| CC(Oc1ccc2cc(Br)ccc2c1)C(=O)NC(N)=O (configuration not stated) | 80.7% (active) |
| c1ccc2c(c1)OCC(CSc1nnnn1C1CCCC1)O2 (configuration not stated) | 96.2% (active) |
| CC1CCc2ccc(F)cc2N1S(=O)(=O)c1ccc(Cl)s1 (configuration not stated) | 30.3% |
| Cc1ccc(Cl)cc1NC(=O)CN1CCc2ccccc2C1 | 91.4% (active) |
| FC(F)(F)c1cccc(-c2nnn(Cc3ncc(-c4ccccc4)o3)n2)c1 | 58.2% (active) |
| COc1ccc(Cl)cc1C(=O)Nc1cc(-c2cccs2)nn1-c1nc(C(C)C)cc(=O)[nH]1 | 101% (active) |
| Cc1ccc(F)cc1Oc1ccc2c(C3CC3)noc2n1 | 46.9% |
| COCCCn1c(=S)[nH]c2sc3c(c2c1=O)CCCC3 | 20.5% |
| COCCNC(=O)c1cc(-c2ccc(Cl)cc2)on1 | 60% (active) |
| Cc1ccc(Cn2nnc3c(=S)nc[nH]c32)cc1 | 92.2% (active) |
| COc1ccc(CC2CN(C/C=C/c3ccccc3)CCO2)cc1 (configuration not stated) | 41.6% |
| COC(=O)c1ccc(-c2noc(CN3CCC(C(O)c4cccs4)CC3)n2)cc1 (configuration not stated) | 16.3% |
| O=C1/C(=C\c2ccc(Cl)cc2)COc2ccccc21 | 93.1% (active) |
| Cc1ccc(C(=O)Nc2ccc(OCC#N)cc2)cc1C | 22% |
